Results taken from PubChem BioAssay AID2427 (National Center for Advancing Translational Sciences (NCATS), 2010).
The source made the active and inactive calls.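 The calls were made as follows: active = melting temperature shift above 3 C; inconclusive = shift above 1 C but not above 3 C; inactive = the rest.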

Biological target: 15-hydroxyprostaglandin dehydrogenase [NAD(+)] (Homo sapiens) (UniProt P15428)
Test: Thermal Shift Assay for Inhibitors of HPGD (15-Hydroxyprostaglandin Dehydrogenase)
Settings: Recombinant HPGD thermal shift, SYPRO orange DSF, at 250 µM, stronger effect = higher value
Protocol: Assay Overview: Human 15-Hydroxyprostaglandin dehydrogenase (HPGD) catalyzes the inactivation of prostaglandin E2, and plays a major role in cancer biology by antagonizing the oncogenic potential of cyclooxygenase type 2 (COX2). Studies to assess the stability of human 15-PGDH in presence of compounds was performed as described (Niesen et al., 2007) with variations. References 1. Myung SJ, Rerko RM, Yan M, Platzer P, Guda K, Dotson A, Lawrence E, Dannenberg AJ, Lovgren AK, Luo G, Pretlow TP, Newman RA, Willis J, Dawson D, Markowitz SD. 15-Hydroxyprostaglandin dehydrogenase is an in vivo suppressor of colon tumorigenesis. Proc Natl Acad Sci U S A. 2006 Aug 8;103(32):12098-102. 2. Yan M, Rerko RM, Platzer P, Dawson D, Willis J, Tong M, Lawrence E, Lutterbaugh J, Lu S, Willson JK, Luo G, Hensold J, Tai HH, Wilson K, Markowitz SD. 15-Hydroxyprostaglandin dehydrogenase, a COX-2 oncogene antagonist, is a TGF-beta-induced suppressor of human gastrointestinal cancers. Proc Natl Acad Sci U S A. 2004 Dec 14;101(50):17468-73. 3. […]
HPGD was diluted to a final assay concentration of 1 uM in 100 mM Tris buffer, pH 8.0, containing 0.01% Tween-20 and 1:1000 SYPRO orange dye. […] Heat denaturation curves were recorded using a RT-PCR instrument (Mx3005p, Agilent) applying a temperature gradient of 2 degree C/min. […]

15-hydroxyprostaglandin dehydrogenase [NAD(+)] (Homo sapiens), sequence (P15428 whole entry, looked up): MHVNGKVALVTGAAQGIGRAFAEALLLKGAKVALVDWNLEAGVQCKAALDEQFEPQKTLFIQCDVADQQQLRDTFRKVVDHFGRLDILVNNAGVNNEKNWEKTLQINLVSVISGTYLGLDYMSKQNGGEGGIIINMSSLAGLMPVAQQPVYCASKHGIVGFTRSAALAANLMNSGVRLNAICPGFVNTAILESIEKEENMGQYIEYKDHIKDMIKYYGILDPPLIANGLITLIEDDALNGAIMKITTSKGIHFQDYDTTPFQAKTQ

Compound: O=P1(Nc2ccc(F)cc2)COc2ccccc2OC1
- thermal shift (delta Tm): 0.5 C (inactive)
- thermal shift (delta Tm) (measured here: delta Tm with NADH cofactor): 3.3 C
